SRC1 inh – inhibits human SRC1 coactivator. Q15788. HEK293 GAL4-SRC1 luciferase reporter, luminescence. inhibition, % at 3.6 µM. 0.12% of 360,000 active;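 active = inhibition above the campaign mean plus 3 SD, with each screening campaign given its own cutoff, cut at about 60% in these data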;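 also: 0% = DMSO treated cells and 100% = gossypol at 36 µM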
Gli-Sufu block – antagonists of Gli-Sufu signaling; Sufu-KO-LIGHT fibroblasts, Gli luciferase reporter luminescence; inhibition, % at 5 µM; 0.74% of 340,000 active;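 active = inhibition above about 55%, limit read from the data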;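 also: 0% = DMSO-treated cells and 100% = wells with medium but no cells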
SRC2 inh – inhibits human steroid receptor coactivator 2; HEK293 GAL4-SRC2 luciferase reporter, luminescence; 0.17% of 370,000 active; inhibition, % at 9 µM; Q15596;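 active = inhibition above the mean inhibition of all tested compounds plus 3 SD, set per campaign, cut at about 52% in these data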;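 also: 0% = DMSO treated cells and 100% = cells given Gossypol at 36 µM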
Target sequence (Q15596 whole entry, looked up, the tested form may be a part): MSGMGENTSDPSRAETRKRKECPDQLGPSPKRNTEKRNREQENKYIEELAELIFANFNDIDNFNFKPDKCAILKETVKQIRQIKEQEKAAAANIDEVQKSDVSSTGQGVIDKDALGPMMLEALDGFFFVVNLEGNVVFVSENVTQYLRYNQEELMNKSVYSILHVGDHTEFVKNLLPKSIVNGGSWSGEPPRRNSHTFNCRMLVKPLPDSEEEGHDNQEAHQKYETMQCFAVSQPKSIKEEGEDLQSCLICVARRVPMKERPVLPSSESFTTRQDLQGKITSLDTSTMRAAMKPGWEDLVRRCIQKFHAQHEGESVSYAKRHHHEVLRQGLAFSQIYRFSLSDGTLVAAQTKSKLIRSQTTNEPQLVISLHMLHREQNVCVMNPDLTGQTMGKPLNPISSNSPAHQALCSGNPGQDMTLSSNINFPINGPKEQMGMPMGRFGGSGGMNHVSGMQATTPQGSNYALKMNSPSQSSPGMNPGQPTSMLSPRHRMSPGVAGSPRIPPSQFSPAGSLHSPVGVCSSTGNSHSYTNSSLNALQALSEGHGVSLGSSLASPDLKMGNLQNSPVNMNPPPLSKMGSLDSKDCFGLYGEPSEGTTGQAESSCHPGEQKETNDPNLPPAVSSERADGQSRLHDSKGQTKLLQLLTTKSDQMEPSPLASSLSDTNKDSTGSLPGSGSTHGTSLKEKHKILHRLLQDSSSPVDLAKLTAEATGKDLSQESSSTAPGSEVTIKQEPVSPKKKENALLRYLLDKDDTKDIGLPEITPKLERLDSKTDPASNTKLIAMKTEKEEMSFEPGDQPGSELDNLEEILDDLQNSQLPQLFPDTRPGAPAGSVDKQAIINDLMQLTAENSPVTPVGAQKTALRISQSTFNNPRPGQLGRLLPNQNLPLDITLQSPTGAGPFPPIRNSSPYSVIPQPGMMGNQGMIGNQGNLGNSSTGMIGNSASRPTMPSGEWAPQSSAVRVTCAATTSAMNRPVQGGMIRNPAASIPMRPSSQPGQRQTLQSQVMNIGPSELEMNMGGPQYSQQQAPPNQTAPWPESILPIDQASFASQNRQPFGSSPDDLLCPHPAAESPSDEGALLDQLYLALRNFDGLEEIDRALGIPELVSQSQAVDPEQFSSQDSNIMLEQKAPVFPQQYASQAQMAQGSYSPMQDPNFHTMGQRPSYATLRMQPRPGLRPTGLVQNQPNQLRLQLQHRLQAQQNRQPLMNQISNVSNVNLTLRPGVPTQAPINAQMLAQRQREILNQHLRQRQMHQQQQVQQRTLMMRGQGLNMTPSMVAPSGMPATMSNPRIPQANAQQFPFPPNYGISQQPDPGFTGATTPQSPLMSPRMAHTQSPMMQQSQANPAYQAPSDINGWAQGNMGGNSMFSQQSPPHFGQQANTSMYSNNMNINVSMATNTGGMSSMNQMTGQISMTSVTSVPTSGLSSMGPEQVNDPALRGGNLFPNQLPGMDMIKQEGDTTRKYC
NCOA3 inh – inhibitors of human steroid receptor coactivator 3 (SRC3); Q9Y6Q9; HEK293 GAL4-SRC3 luciferase reporter, luminescence; inhibition, % at 3.6 µM; 0.17% of 360,000 active; AID 588352;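 active = inhibition above a per-campaign cutoff, the mean of all compounds plus 3 SD, cut at about 60% in these data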;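 also: 0% = DMSO-treated cells and 100% = gossypol-treated cells at 36 µM; higher means less SRC3-driven luciferase light from the GAL4 reporter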
LRH-1 inv ag – inverse agonists of human LRH-1 (NR5A2). O00482. HEK293T StAR-luciferase reporter, LRH-1 transfected, 24 h. inhibition, % at 3.6 µM. 0.13% of 360,000 active. AID 602396;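 active = inhibition above the mean inhibition of all tested compounds plus 3 SD, cut at about 73% in these data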;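 also: 0% = DMSO wells and 100% = reporter-only cells lacking LRH-1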
NR2F2 inh – inhibitors of human COUP-TFII (NR2F2) | inhibition, % at 8.6 µM | HEK293T NGFI-A luciferase reporter, luminescence | AID 686940 | P24468 | 0.7% of 370,000 active;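 active = inhibition above a per-plate cutoff, mean inhibition of test wells between control levels plus 3 SD, cut at about 38% in these data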;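 also: cells cotransfected with COUP-TFII expression vector driving the NGFI-A reporter; 0% = median of COUP-TF2 test wells and 100% = reporter-only cells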
Gli antag conf – Gli-SUFU antagonism confirmation, single concentration | AID 602428 | shares compounds with Gli-Sufu block | inhibition, % at 5 µM | 40% of 2,500 active | Sufu-KO-LIGHT cells, Gli luciferase reporter, luminescence;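 active = mean inhibition at 5 µM reaching about 45%, limit read from the data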;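 also: plate controls were DMSO-treated cells for no effect and wells lacking cells for full effect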
SufuKO cytotox – counter-screen for Gli-SUFU antagonists: cytotoxicity | shares compounds with Gli-Sufu block | cytotoxicity, % at 5 µM | 32% of 2,500 active | Sufu-KO-LIGHT cells cytotoxicity, ATP luminescence | AID 651994;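 active = mean cytotoxicity at 5 µM above about 25%, limit read from the data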;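 also: cells exposed to compound overnight for roughly 16 to 18 hours; plate controls were DMSO wells with cells for no effect and medium without cells for full effect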
Wnt3a counter – counter-screen for Gli-SUFU antagonists: Wnt3a reporter inhibition | shares compounds with Gli-Sufu block | Wnt-LIGHT cells, Wnt3a-driven luciferase reporter, luminescence | inhibition, % at 6.25 µM | 20% of 2,500 active;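 active = mean inhibition above about 25%, limit read from the data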
An asterisk follows results filed as active. Compounds with a hit are over-represented: about 1.3% of the library has one in this group of screens.

Screening CCCN(CCC)CCNC(=O)c1cc2c(=O)n(C)c3ccccc3c2n1C returned SRC1 inh -9, Gli-Sufu block 63*, SRC2 inh -28, NCOA3 inh 12, LRH-1 inv ag -24, NR2F2 inh -8, Gli antag conf 38, SufuKO cytotox 8 and Wnt3a counter -71.
O=S(=O)(Nc1ccccc1)c1ccc(-c2cnc(C3CC3)o2)cc1 was read as SRC1 inh 3, Gli-Sufu block 5, SRC2 inh -3, NCOA3 inh 6, LRH-1 inv ag 24 and NR2F2 inh -17.
Screening COc1ccc2[nH]c(=O)c(CN(C(=O)c3cccnc3)c3cccc(C)c3)cc2c1 returned SRC1 inh -6, Gli-Sufu block 9, SRC2 inh 6, NCOA3 inh 21, LRH-1 inv ag 9 and NR2F2 inh 12.
`Cc1c(F)cccc1NS(=O)(=O)c1ccc2c(c1)n(C)c(=O)c(=O)n2C` gave SRC1 inh 16, Gli-Sufu block 53, SRC2 inh -9, NCOA3 inh 11, LRH-1 inv ag 14, NR2F2 inh -18, Gli antag conf 7, SufuKO cytotox 9 and Wnt3a counter -21.
Screening Cc1ccc2sc(NC(=O)CN3C(=O)CCC3=O)nc2c1C returned SRC1 inh -11, Gli-Sufu block 57*, SRC2 inh 2, NCOA3 inh -9, LRH-1 inv ag 9, NR2F2 inh 2, Gli antag conf 17, SufuKO cytotox 19 and Wnt3a counter -16.
CCN1/C(=C/C=C/C=C/C=C/c2sc3ccccc3[n+]2CC)Sc2ccccc21 was read as SRC1 inh 12, Gli-Sufu block 83*, SRC2 inh 29, NCOA3 inh 14, LRH-1 inv ag 3, NR2F2 inh -3, Gli antag conf 91*, SufuKO cytotox 32* and Wnt3a counter 45*.
For O=C(Nc1ccccc1)c1cc(C2CCCN(C(=O)CCc3ccccc3)C2)on1 (centres undefined) the results were SRC1 inh -67, SRC2 inh -42, NCOA3 inh -67, LRH-1 inv ag -51 and NR2F2 inh -56.
N#C/C(=C\c1ccc(-c2ccc([N+](=O)[O-])cc2)o1)C(=O)Nc1nc(-c2cccs2)cs1 was read as SRC1 inh -16, Gli-Sufu block 70*, SRC2 inh -9, NCOA3 inh 2, LRH-1 inv ag 2, NR2F2 inh -6, Gli antag conf 80*, SufuKO cytotox 21 and Wnt3a counter 44*.
Screening COCCn1c(SCC(=O)c2c(-c3ccccc3)n(C)c3ccccc23)nnc1-c1ccncc1 returned SRC1 inh 3, Gli-Sufu block 1, SRC2 inh -11, NCOA3 inh 6, LRH-1 inv ag 7 and NR2F2 inh -4.
`CCN1C(=NCCCOC(C)C)N[C@@H](CCc2ccccc2)[C@H](C(=O)NCCCOC(C)C)[C@H]1C` gave SRC1 inh 0, Gli-Sufu block 56*, SRC2 inh 16, NCOA3 inh 6, LRH-1 inv ag 15, NR2F2 inh -10, Gli antag conf 57*, SufuKO cytotox 30* and Wnt3a counter -23.
For CC(=O)c1c(C)[nH]c(C(=O)OCC(=O)Nc2cccc(S(=O)(=O)N(C)C)c2)c1C the results were SRC1 inh 9, Gli-Sufu block 23, SRC2 inh 12, NCOA3 inh 24, LRH-1 inv ag 17 and NR2F2 inh -11.
Screening COc1ccccc1-n1c(SCC(=O)Nc2cc(C)on2)nc2c([nH]c3ccccc32)c1=O returned SRC1 inh 9, Gli-Sufu block 7, SRC2 inh 13, NCOA3 inh 1, LRH-1 inv ag 7 and NR2F2 inh -10.
CCN(C(=O)[C@@H](C1CC1)[C@@H](O)c1ccc(Cl)cc1)c1ccccc1 was read as SRC2 inh -8 and NR2F2 inh 13.
For CCC(NC(=O)Cn1c(-c2ccccc2)cc(C(C)=O)c1C)c1ccccc1 (centres undefined) the results were SRC2 inh 7 and NR2F2 inh 13.
Screening COC(=O)[C@]12C[C@H](CC(=O)NCc3cccc(C(F)(F)F)c3)C(=O)N(Cc3ccc4c(c3)OCO4)C1=C[C@H](C(C)C)O[C@@H]2C1CC1 returned SRC2 inh -6 and NR2F2 inh -13.
For COc1ccc2ccccc2c1/C=N\NC(=O)c1cccnc1 the results were SRC1 inh 2, Gli-Sufu block 1, SRC2 inh 0, NCOA3 inh 6, LRH-1 inv ag 0 and NR2F2 inh -14.
COC(=O)C1CN(CCO)CCS(=O)(=O)N1Cc1cn(Cc2ccc(C)cc2)nn1 (centres undefined) was read as SRC2 inh 12 and NR2F2 inh -18.
`C[C@H]1[C@H](N(C)C)CC[C@@]23CCCN2C(=O)CCC[C@@H]13` gave NR2F2 inh -12.
Screening Cc1cc(C)n(-c2nnc(C)n2/N=C/c2ccco2)n1 returned SRC1 inh 1, Gli-Sufu block 53, SRC2 inh 6, NCOA3 inh 8, LRH-1 inv ag -5, NR2F2 inh -2, Gli antag conf 5, SufuKO cytotox -1 and Wnt3a counter 0.
COc1ccccc1OCC(=O)/C=C1/N(C)c2ccccc2C1(C)C was read as SRC1 inh 18, Gli-Sufu block 14, SRC2 inh 14, NCOA3 inh 12, LRH-1 inv ag 15 and NR2F2 inh 18.
O=C(Nc1ccncc1)Nc1ccc(F)cc1F was read as SRC1 inh -17, Gli-Sufu block 14, SRC2 inh -25, NCOA3 inh -5, LRH-1 inv ag 1 and NR2F2 inh -5.
COc1ccccc1N1C(C)=CC(=C(C#N)c2nc3ccccc3s2)C=C1C was read as SRC1 inh -12, Gli-Sufu block 53, SRC2 inh -11, NCOA3 inh 19, LRH-1 inv ag -2, NR2F2 inh 1, Gli antag conf 54*, SufuKO cytotox 11 and Wnt3a counter 38*.
COC(=O)CC#C[C@H](C)[C@@H](NS(=O)(=O)c1ccc([N+](=O)[O-])cc1)C(C)(C)C was read as SRC2 inh -18 and NR2F2 inh -7.
For CCOC(=O)c1c(N)sc(C(O)(C(F)(F)F)C(F)(F)F)c1-c1ccc(F)cc1 the results were SRC1 inh 1, Gli-Sufu block 53, SRC2 inh -1, NCOA3 inh 13, LRH-1 inv ag 9, NR2F2 inh 0, Gli antag conf 6, SufuKO cytotox 5 and Wnt3a counter -56.

Screens from PubChem.
